12-hLO inh: qHTS Assay for Inhibitors of 12-hLO (12-human lipoxygenase) | Potency, µM (doses to about 57.1 µM), without a hit: at the top dose activity change, negative = inhibition, actives largely listed as inhibitors | purified 12-hLO, xylenol orange hydroperoxide absorbance | actives 0.12% (n = 150,000) | AID 1452, 2008; further: potency means the concentration at half of the fitted maximal effect; nearly all actives have a fitted effect of over 55% in size
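Hydroperoxide formation by human 12-lipoxygenase from 40 uM arachidonic acid was followed colorimetrically via ferric-xylenol orange complex, using the 573/405 nm absorbance ratio. Enzyme concentration was 150 nM, with 30 min reaction at room temperature.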
HPGD block: qHTS Assay for Inhibitors of HPGD (15-Hydroxyprostaglandin Dehydrogenase); 15-hydroxyprostaglandin dehydrogenase [NAD(+)] (Homo sapiens), P15428; purified HPGD, NADH fluorescence kinetic, PGE2 substrate; Potency, µM, without a hit: at the highest dose activity change, negative = inhibition, usual class: inhibitors; actives 4.3% (n = 150,000); AID 894, 2007; active means well fitted inhibition curve with a large enough effect, not every such curve was filed as active; inconclusive means small, poorly fitted or top-dose-only effect, or another doubt; inactive means no such curve, though single readings can be large or run the other way; further: potency means the concentration at half of the fitted maximal effect
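20 nM HPGD preincubated 15 min at room temperature with compound in 50 mM Tris-HCl pH 8, 0.01% Tween 20. Started with 1 mM NAD+ and 30 uM prostaglandin E2; NADH fluorescence (360/450 nm) read 5 times over 30-s intervals, last minus first.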
IMPase cell inh: qHTS Assay for Identifying the Cell-Membrane Permeable IMPase Inhibitors. Inositol monophosphatase 1 (Rattus norvegicus), P97697. CHO-M1 cells, IP1 accumulation, HTRF TR-FRET ratio. inhibition (IP1 accumulation), % at 46.1 µM. 120,000 tested, under 10 active; active means well fitted curve in the direction sought with a large enough effect in the signal ratio, not every such curve was filed as active; inconclusive means small, poorly fitted or top-dose-only effect, or a change in a side signal; inactive means no such curve, though single readings can be large or run the other way; the % refers to the signal ratio;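 further: cells stimulated with carbachol in lithium chloride buffer; plate controls were DMSO basal wells for no effect and reference inhibitor wells for full effect; higher means more IMPase inhibition seen as more IP1 and lower FRET ratio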
Target sequence (P97697 whole entry, looked up): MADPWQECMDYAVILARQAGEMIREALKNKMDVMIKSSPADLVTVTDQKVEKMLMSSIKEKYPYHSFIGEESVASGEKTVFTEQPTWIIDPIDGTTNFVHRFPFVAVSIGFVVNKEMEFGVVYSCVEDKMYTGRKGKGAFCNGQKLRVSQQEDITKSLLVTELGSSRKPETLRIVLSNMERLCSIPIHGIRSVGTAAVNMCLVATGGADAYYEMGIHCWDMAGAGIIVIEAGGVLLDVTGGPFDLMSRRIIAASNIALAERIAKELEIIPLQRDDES
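CHO-M1 cells (CHO stably expressing M1 receptor), compound up to 46 uM final, stimulated with carbachol (50 uM as added) in buffer with 50mM LiCl, pH 7.4, 30 min at 37C. Cytosolic IP1 read by TR-FRET; AC50 from Hill fits.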
IMPase Li inh: qHTS Assay for Identifying the Cell-Membrane Permeable IMPase Inhibitors: Potentiation with Lithium. CHO-M1 cells, IP1 TR-FRET (IP-One), carbachol + lithium. Potency, µM (doses to about 59.4 µM), without a hit: top-dose activity, negative = IMPase inhibition, usual class: inhibitors. actives 0.35% (n = 210,000). AID 1457, 2008;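 further: IP1 builds up when IMPase is blocked and the TR-FRET signal falls; potency means the concentration at half of the fitted maximal effect; plate controls were basal vehicle for no effect and high inhibitor control for full effect; nearly all actives have a fitted effect of over 50% in size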
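IP1 accumulation measured by competitive TR-FRET in lysed CHO-M1 cells after 30 min compound exposure at 37C, with a small lithium addition to potentiate weak responses. Hill-equation AC50 from ratio and donor-channel data.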
ALDH1A1 inh: qHTS Assay for Inhibitors of Aldehyde Dehydrogenase 1 (ALDH1A1). actives 7.3% (n = 220,000). Aldehyde dehydrogenase 1A1 (Homo sapiens), P00352. Potency, µM (titrated, usually from 75.3 µM), for the others: at the top dose activity, negative = inhibition, hits mostly inhibitors. Purified ALDH1A1, NADH fluorescence, propionaldehyde substrate; active means well fitted inhibition curve with a large enough effect, not every such curve was filed as active; inconclusive means small, poorly fitted or top-dose-only effect, or another doubt; inactive means no such curve, though single readings can be large or run the other way;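 further: potency means the concentration at half of the fitted maximal effect; plate controls were no enzyme wells and a reference inhibitor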
Target sequence (P00352 whole entry, looked up): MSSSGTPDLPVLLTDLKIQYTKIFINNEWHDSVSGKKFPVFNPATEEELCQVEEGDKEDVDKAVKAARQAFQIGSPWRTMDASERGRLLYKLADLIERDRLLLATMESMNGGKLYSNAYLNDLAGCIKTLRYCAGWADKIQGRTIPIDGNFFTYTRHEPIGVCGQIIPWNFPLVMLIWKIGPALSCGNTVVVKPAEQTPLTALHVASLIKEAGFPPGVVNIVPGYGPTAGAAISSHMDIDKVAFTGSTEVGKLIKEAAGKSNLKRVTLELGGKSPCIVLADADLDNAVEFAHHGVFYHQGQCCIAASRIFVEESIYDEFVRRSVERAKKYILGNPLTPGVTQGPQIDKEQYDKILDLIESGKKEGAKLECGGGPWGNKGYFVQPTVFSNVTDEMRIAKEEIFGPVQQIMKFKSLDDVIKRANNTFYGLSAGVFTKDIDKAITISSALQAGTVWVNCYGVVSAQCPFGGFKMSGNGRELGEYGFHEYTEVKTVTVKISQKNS
PNC assembly inh: High Content Assay for Compounds that inhibit the Assembly of the Perinucleolar Compartment | PC3M PTB-GFP, PNC prevalence imaging, 16 h; stronger effect = lower value | activity change (PNC), negative = inhibition, % at 10 µM | actives 3.1% (n = 140,000);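 active means readout at or below -70, meaning at least 70% loss of cells showing the perinucleolar compartment, a nuclear body marking cancer cells; inconclusive means readout between -30 and a set limit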;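 further: plate controls were DMSO wells for no effect and camptothecin positive control wells for full effect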
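Compounds are pinned in duplicate onto adhered PC3M cells stably expressing GFP-tagged PTB and incubated 16 h at 37 C. Cells are then fixed, nuclei stained with Hoechst, and PNC-positive cells counted.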
Starred values were filed as active, the others as inactive; ? = inconclusive; nt = no result given; [ ] = another dose, or the depositor's remark. Hits are enriched below; roughly 11% of the tested compounds scored in any of these assays. Unless noted, the call rests on the fitted dose curve; in most records, active means well fitted curve in the direction sought with a large enough effect; inconclusive means small, poorly fitted or top-dose-only effect, or another doubt; inactive means no such curve, though single readings can be large; an effect the other way counts as inactive or inconclusive. Unless noted, on the % scale 0 is the no-effect control and ±100 the full control effect.

SMILES	12-hLO inh	HPGD block	IMPase cell inh	IMPase Li inh	ALDH1A1 inh	PNC assembly inh
CC1=C(C(=O)OC2CCCC2)C(c2ccc(F)cc2F)CC(=O)N1 (configuration not stated)	nt	nt	5	nt	nt	nt
COc1ccc(C(=O)c2c(C)oc3ccc(O)c(CN4CCOCC4)c23)cc1	4%	-10%	0	-7%[38.3 µM]	8%	?
N/N=C1/c2ccccc2N[C@H]1OC(=O)Nc1cccc(Cl)c1	-3%[11.4 µM]	-5%	nt	-2%	23%[13.5 µM]	nt
COc1cccc(NC(=S)NCCN2CCOCC2)c1	4%	-3%	nt	1%	13%	-91*
COc1ccc(-c2csc(NC(=S)NC(=O)/C=C/c3ccco3)n2)cc1Br	nt	nt	nt	nt	6%	nt
O=C(O)c1n[nH]c2ccccc12	5%	-6%	-3	-4%	4%	-27
COc1ccc(-c2cc(=O)c3c(OC)c(OC)c(OC)c(OC)c3o2)cc1	-7%	-15%	nt	13%	1.4µM*	nt
Cc1cc(C)c2cc(C#N)c(SCC(=O)NCc3ccco3)nc2c1	-1%	-19%	-23	7%[38.3 µM]	?	?
COCCn1c(=O)c(-c2cn(C)c3ccccc23)nc2cnc(OCc3ccccc3)nc21	nt	nt	nt	20%	?	nt
C=CCN1C(=O)S/C(=C/c2ccc(Sc3nc4ccccc4[nH]3)o2)C1=O	-1%	-16%	nt	6%	10µM*	-13
O=C(C1CCCN(S(=O)(=O)c2cccc3nonc23)C1)N1CCN(c2ccccc2Cl)CC1 (configuration not stated)	4%	14µM*	-2	6%	?	-21
NC(=O)COC(=O)c1ccccc1Nc1ccc(SC(F)F)cc1	-7%	11µM*	nt	5%	6%	65
CCOCCCNC(=S)N1CCN(Cc2ccco2)CC1	nt	nt	nt	4%	14µM*	nt
NS(=O)(=O)c1ccc(NC(=O)CCc2ccccc2)cc1	-2%	-4%	8	-9%[38.3 µM]	5%	-10
C/C(=N\NC(=O)c1ccoc1C)c1cccnc1	-4%	-7%	-16	0%	4%	-89*
COc1ccc(OC)c(-c2ccc(C(=O)O)o2)c1	-1%[0.00818 µM]	?	nt	-4%	?	nt
N#Cc1cnn2cc(-c3ncc(C(F)(F)F)cc3Cl)cnc12	-5%	-25%	-2[1.84 µM]	35%[38.3 µM]	?	?
COc1ccc2c(c1)CCc1c(C(=O)N(C)c3ccccc3)noc1-2	nt	nt	nt	16%	?	nt
CN(C)CCCN1C(=O)C(O)=C(C(=O)c2cc3ccccc3o2)C1c1ccccc1 (configuration not stated)	2%	-5%	?	10µM*	-9%	43
COc1ccc(NC(=O)N2CCC3(CC2)CCN(C(=O)c2cnccn2)CC3)cc1	-1%	-5%	nt	5%	-12%	nt
N#CC1=C(N)C(C#N)(C#N)C(c2cccnc2)C2CCCC=C12 (configuration not stated)	0%	-28%	-5	-14%[38.3 µM]	?	3
COC(=O)c1[nH]c2c(c1C)C(=O)CC(c1ccccc1)C2 (configuration not stated)	3%	-6%	4	15%[38.3 µM]	5%	-111*
C[C@]12C[C@@](C)(C=C1/C=C/c1ccc(C(F)(F)F)cc1)C(=O)C[C@H]2c1ccc(C(F)(F)F)cc1	-5%	-1%	nt	0%	-8%	nt
CCN(CC)c1ncnc2scc(C3COc4ccccc4O3)c12 (configuration not stated)	-2%	-17%	?	21%	3%	-100*
COCCn1c(=O)c(-c2cccs2)nc2cnc(Oc3ccc(OC)cc3)nc21	-5%	?	nt	20%	?	nt
SMILES	12-hLO inh	HPGD block	IMPase cell inh	IMPase Li inh	ALDH1A1 inh	PNC assembly inh
CC1CCc2cc(F)ccc2N1C(=O)CCl (configuration not stated)	nt	nt	nt	3%	0.14µM*	nt
CCOCC(=O)Nc1ccc([N+](=O)[O-])cc1OC	nt	nt	nt	4%	?	nt
Oc1ccc(Cl)cc1-c1cc(-c2ccccc2Cl)[nH]n1	-19%	7.9µM*	-13	22%	3%	-26
Cc1ccccc1-c1nnc(CN2CCN(c3ccccn3)CC2)o1	nt	nt	12	nt	nt	nt
COc1ccc(Oc2ncc3nc(C)c(=O)n(C)c3n2)cc1	6%	-7%	nt	3%	-2%	nt
COc1ccc(CNC(=O)C(c2ccc(C)o2)N(Cc2cccs2)C(=O)Cc2cccs2)cc1 (configuration not stated)	-2%	-18%	8	15%	3.5µM*	-29
CCOC(=O)N1CCN(CCC(=O)Nc2cccc(F)c2)CC1	nt	nt	5	nt	nt	nt
COC(=O)[C@@H]1C[C@H]1[C@@H](NC(=O)Oc1ccc(F)cc1)c1ccccc1	0%	-6%	nt	-4%	7.9µM*	nt
CCN(CC)CCCC(C)NC(=O)c1ccc(Cc2nc3ccccc3[nH]2)cc1 (configuration not stated)	-5%	-1%	nt	nt	-1%	nt
O=C(NCc1cccnc1)c1cn(-c2ccccc2)nc1-c1ccccc1	nt	nt	nt	3%	4.5µM*	nt
CNc1nc2[nH]c(=O)c3c(c2s1)OC(N)=C(C#N)C3c1cccc(F)c1 (configuration not stated)	-14%	?	5	?	7.1µM*	-13
C=CC1CO1 (configuration not stated)	-1%	1%	nt	-5%	14%	nt
CCOC(=O)c1c(C)n(OCc2ccccc2)c2ccc3c(no[n+]3[O-])c12	6%	-17%	10	30%[38.3 µM]	4%	-80*
O=C(CCCc1nc(-c2ccccc2)no1)Nc1cccnc1	-5%	-4%	1	-9%[38.3 µM]	-4%	-9
COc1ccc2ccccc2c1C1CC(=O)N2CN(C3CCCCC3)CSC2=C1C#N (configuration not stated)	-22%	18µM*	4	6%[38.3 µM]	28µM*	-1
Cc1ccc(S(=O)(=O)/N=C(/c2ccc(F)cc2)N2CCCCC2)cc1	1%	-9%	5	0%	25µM*	?
CCCCOc1ccc(Cn2c(=O)sc3ccccc32)cc1	nt	nt	1	nt	nt	nt
CO[C@@H](NC(N)=O)C(=O)O	3%[11.4 µM]	-6%	nt	-10%	3%[13.5 µM]	nt
